Records with an inconclusive call do not appear. Activity calls are given as the source filed them. Calls follow the shape of the dose curve; as a rule, active = well fitted curve in the direction sought with a large enough effect; inconclusive = small, poorly fitted or top-dose-only effect, or another doubt; inactive = no such curve, though single readings can be large; an effect the other way counts as inactive or inconclusive.
Key:
[1] = qHTS to identify inhibitors of the type 1 interferon - major histocompatibility complex class I in skeletal muscle: primary screen against the NCATS Pharmaceutical Collection (AID 1347407); conditions: human skeletal muscle cells, IFN-b-induced MHC-I HiBiT luminescence, 24 h; series mostly up to 45.9 µM;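 also: luminescence of HiBiT knocked into endogenous HLA-B as interferon-induced MHC class I level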
Method in brief: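 Compounds […] were added to CRISPR-engineered HLA-B-HiBiT C25cl48 human myoblasts with 4.0 ng/ml IFN-beta. After 24 hrs at 37 C, cells were lysed and HiBiT luminescence measured.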

[2] = target: Protein phosphatase 1D (Homo sapiens) (UniProt O15297); test: RapidFire Mass Spectrometry qHTS Assay for Modulators of WT P53-Induced Phosphatase 1 (WIP1) (AID 1347424); conditions: WIP1 dephosphorylation of phosphopeptide, RapidFire MS; series mostly up to 63 µM;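 also: amount of dephosphorylated VEPPL-S-QETFS peptide product formed by WIP1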
Sequence of Protein phosphatase 1D (Homo sapiens) (O15297 whole entry, looked up): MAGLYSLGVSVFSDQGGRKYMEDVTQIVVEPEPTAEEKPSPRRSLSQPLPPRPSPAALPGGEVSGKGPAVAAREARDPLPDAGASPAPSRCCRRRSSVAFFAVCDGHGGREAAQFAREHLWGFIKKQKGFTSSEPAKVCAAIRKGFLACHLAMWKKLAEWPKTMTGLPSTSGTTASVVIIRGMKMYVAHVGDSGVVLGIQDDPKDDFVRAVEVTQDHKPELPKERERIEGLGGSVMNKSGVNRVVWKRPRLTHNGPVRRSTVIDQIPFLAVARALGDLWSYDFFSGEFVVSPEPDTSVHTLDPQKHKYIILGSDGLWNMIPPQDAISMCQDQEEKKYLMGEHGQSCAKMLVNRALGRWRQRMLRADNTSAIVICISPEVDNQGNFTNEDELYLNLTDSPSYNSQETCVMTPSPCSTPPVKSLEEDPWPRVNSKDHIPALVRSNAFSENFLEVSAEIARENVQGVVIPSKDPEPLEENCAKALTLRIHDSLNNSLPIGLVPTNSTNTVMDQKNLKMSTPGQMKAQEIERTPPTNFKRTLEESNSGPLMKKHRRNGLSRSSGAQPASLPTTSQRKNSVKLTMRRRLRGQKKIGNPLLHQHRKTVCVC
Method in brief: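 10 nM WIP1 preincubated with compounds 1 hr at room temperature in pH 7.5 Tris buffer with 30 mM MgCl2, 1 mM TCEP; 2 uM VEPPL-pS-QETFS phosphopeptide for 5 min, formic acid quench; dephosphorylated product quantified by RapidFire MS against labelled standard.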

[3] = target: Protein phosphatase 1D (Homo sapiens) (UniProt O15297); test: Rhodamine-PBP qHTS Assay for Modulators of WT P53-Induced Phosphatase 1 (WIP1) (AID 1347425); conditions: recombinant WIP1, Rhodamine-PBP phosphate fluorescence, real-time; series mostly up to 57.5 µM
Method in brief: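 The read-out is the change in Rhodamine-PBP fluorescence (f1 - f0, ex 525/em 598 nm) as Pi is released, read each minute for 11 min. Final reaction: 5 nM WIP1, 10 uM phosphopeptide VEPPL-pS-QETFS, 10 uM Rh-PBP, 50 mM Tris-HCl pH 7.5, 30 mM MgCl2. Compound was preincubated with enzyme for 1 hour at room temperature.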

[4] = Primary qHTS for inhibitors of La Crosse Virus (LACV) - induced cell death in SH-SY5Y cells (AID 1508616); conditions: SH-SY5Y LACV cytopathicity rescue, ATP luminescence, 6 d; series mostly up to 4.29 µM;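 also: top concentration of the series differs between compounds; higher means more rescue of cells from virus-induced death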
Method in brief: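 Readout was luminescence from ATPLite 1step added after a 6-day LACV infection (0.01 MOI) of SH-SY5Y cells that had received pin-transferred compound 24 hr after seeding.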

[5] = target: Calcium and integrin-binding protein 1 (Homo sapiens) (UniProt Q99828); test: Primary qHTS for Identification of Calcium Integrin Binding Protein 1 (CIB1) Competitor (AID 1508620); conditions: CIB1-GST / FITC-alphaIIb peptide fluorescence polarization; series mostly up to 114 µM;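 also: GST tagged CIB1 binding a fluorescein labelled alphaIIb integrin peptide tracer; top concentration of the series differs between compounds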
Sequence of Calcium and integrin-binding protein 1 (Homo sapiens) (Q99828 whole entry, looked up): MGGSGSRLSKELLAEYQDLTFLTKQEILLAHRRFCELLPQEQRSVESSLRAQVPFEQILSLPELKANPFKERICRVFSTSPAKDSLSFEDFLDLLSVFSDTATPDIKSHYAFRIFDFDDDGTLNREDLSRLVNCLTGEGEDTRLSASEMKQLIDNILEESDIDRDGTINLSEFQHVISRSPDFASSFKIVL
Method in brief: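 Fluorescence polarization competition: GST-tagged CIB1 (1 uM final) preincubated with compound 15 min at room temperature, then FITC-labelled alphaIIb peptide (100 nM final) added. After 15 min at room temperature, polarization read at Ex 480/Em 540.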

[6] = Counterscreen qHTS for small molecule stabilizers of the endoplasmic reticulum resident proteome: GLuc-NoTag assay (AID 1508627); conditions: Gaussia luciferase NoTag secretion counterscreen, luminescence, thapsigargin 100 nM for final 4 h; series mostly up to 76.4 µM;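 also: SH-SY5Y cells given compound then 100 nM thapsigargin to empty ER calcium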
Method in brief: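 SH-SY5Y cells stably expressing constitutively secreted GLuc without SERCaMP tag, exposed to compound for 19 hr, then to 100 nM thapsigargin for 4 hr at 37C. Medium luciferase was read by coelenterazine luminescence without lysis.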

Measured: outcome

C[C@@H](N)C(=O)O
inactive: [1] | [2] | [3] | [4] | [5]

CCCCCCCCCCCCCCCCN
inactive: [1] | [2] | [3] | [4] | [5]

COc1ccc(C(=O)N2CCN(CC(=O)N3CCOCC3)CC2)cc1
inactive: [1] | [2] | [3] | [4] | [5] | [6]

CCOC(N)=O
inactive: [1] | [2] | [3] | [4] | [5]

Cc1cc(O)cc(C)c1Cl
inactive: [1] | [2] | [3] | [4] | [5]

Cc1cc(=O)[nH]c(=S)[nH]1
inactive: [1] | [2] | [3] | [4] | [5]

CN1CCN(C(=O)C2CCCCC2)CC1
inactive: [1] | [2] | [3] | [4] | [5]

C[C@H]1COc2c(C3(N)CC3)c(F)cc3c(=O)c(C(=O)O)cn1c23
inactive: [1] | [2] | [3] | [4] | [5]

CC1(C)S[C@@H]2[C@H](NC(=O)C(C(=O)O)c3ccccc3)C(=O)N2[C@H]1C(=O)O (stereo not given in full)
inactive: [1] | [2] | [3] | [5]

OCc1ccc(Cl)cc1Cl
inactive: [1] | [2] | [3] | [4] | [5]

CCCCCCCCCCC(CO)CCCCCCCC (stereo not given)
inactive: [1] | [2] | [3] | [4] | [5]

C/C(=C(\CCO)SS/C(CCO)=C(\C)N(C=O)Cc1cnc(C)nc1N)N(C=O)Cc1cnc(C)nc1N
inactive: [1] | [2] | [3] | [4] | [5]

NS(=O)(=O)c1cc(C2(O)NC(=O)c3ccccc32)ccc1Cl (stereo not given)
inactive: [1] | [2] | [3] | [4] | [5]

From PubChem BioAssay (NCATS)
